# Measured values as given in ChEMBL document CHEMBL3988442, “University of Dundee, Small-Polar-MMV Screening Library” (2021).
# Screen size: about 48,000 compounds; about 13,000 (27%) showed an effect of 50% or more. This is one part of the list.
# System: Wolbachia pipientis
# Experiment: Anti-Wolbachia Cell-Based Screen
# Assay type: functional
# Set-up: scale not given: in the data most compounds retested in dose-response had high values
# Conditions: 5 µM
row,SMILES,Percent Effect [%]
1,CC(C)n1ccnc1C1CCN(C(=O)c2ccccn2)CC1,-22.55
2,COc1ncccc1C(=O)N1CC[C@H]2C[C@@H](C)O[C@@H]2C1,13.58
3,CN1CC(=O)N(c2cccnc2)CC12CCN(C(=O)C1CCCCC1)C2.O=C(O)C(F)(F)F.O=C(O)C(F)(F)F (stereo unspecified),-22.33
4,CCNc1ccnc(NC2CCN(C(=O)c3ccc(C)cc3)CC2)n1,10.68
5,NC(=O)COc1ccc(C(=O)NCCc2ccco2)cc1,-0.9721
6,Cc1nn(C)c(Cl)c1C1CCCN1C(=O)c1cc(C2CC2)on1 (stereo unspecified),102.8
7,COCCN(CC(F)F)c1cc(COC)nc2ncnn12,3.034
8,C/N=C1/c2cc3cc(OC)ccc3n2CCN1Cc1ccccc1.Cl,86.74
9,Cc1ccc(C2COCCN2C(=O)c2ccc(CN(C)C)cc2)o1 (stereo unspecified),-6.944
10,COc1c(CNCCNC(=O)Cc2ccc(F)cc2)c(C)nn1C,-0.8821
11,CCOCCN1CCN(CCCc2nnnn2-c2ccccc2)CC1,-8.911
12,COc1ccc(OC2CCN(C(=O)[C@@H](N)Cc3c[nH]cn3)CC2)cc1,108.9
13,CS(=O)(=O)N[C@@H]1CCN(Cc2nccs2)[C@H]1Cc1ccncc1.O=C(O)C(F)(F)F.O=C(O)C(F)(F)F,-21.66
14,CN(C)C(=O)N1Cc2ccccc2C2(CCN(C3CCOCC3)CC2)C1,-2.498
15,CSc1ncccc1C(=O)N1CCC2(CC1)OCCCC2O (stereo unspecified),-4.189
16,O=C(CNc1cc2c(cc1Cl)OCCO2)NCC(F)(F)F,19.2
17,CC(NC(=O)c1cccs1)C(=O)NS(=O)(=O)c1ccc(C#N)cc1 (stereo unspecified),8.47
18,Cc1ccccc1CNC(=O)CN1CCCC(Cc2nccn2C)C1 (stereo unspecified),107
19,CC(C)(C)c1cc2ncn(CCCN3CCCCC3CO)c(=O)c2s1 (stereo unspecified),91.32
20,CC(C1CCN(Cc2cnc(-c3cccs3)nc2)CC1)N(C)C (stereo unspecified),1.758
21,COc1cc(CCC(C)O)c(OC)c2c1OCO2 (stereo unspecified),17.45
22,CN(Cc1cccnc1)CC1CN(C(N)=O)Cc2nccn2C1 (stereo unspecified),-13.65

row,SMILES,Percent Effect [%]
1,CC(C)(C)N1CC(C(=O)NCc2noc(Cc3ccccc3)n2)CC1=O (stereo unspecified),-0.1463
2,O=C(O)C(F)(F)F.O=S(=O)(C1CC1)N1CCC[C@]2(C[C@@H](Oc3ccccn3)CO2)C1,2.781
3,CCCS(=O)(=O)CCN1CCN(C(C#N)c2ccccc2)CC1 (stereo unspecified),125.8
4,CS(=O)(=O)N1CCC2(CC1)CC(NCc1ccco1)c1ccccc12.O=C(O)C(F)(F)F (stereo unspecified),91.69
5,CN(C(=O)CN1CCc2nn(C)c(=O)cc2C1)c1nccs1,-17.97
6,CC(C)N1CCC(Nc2ccn(CCC#N)n2)C1=O (stereo unspecified),1.087
7,O=c1cc(CN(CCO)C2CC2)nc2ccc(Br)cn12,3.193
8,COCCC1(CO)CCCN(Cc2ccc(F)c(C)c2)C1 (stereo unspecified),-0.7036
9,Cc1nc(COCc2nc3c(o2)CN(C(=O)c2ccc[nH]2)C3)cs1.O=C(O)C(F)(F)F,-0.815
10,Cc1cccc(CN2CCc3[nH]nc(C(=O)N4CCNC(=O)C4)c3C2)n1.O=C(O)C(F)(F)F,-67.35
11,CCn1c(C2CCCN(Cc3cc(C)cc(C)c3)C2)nn(C)c1=O (stereo unspecified),14.99
12,COCCN(Cc1ccc(F)cc1Cl)C(=O)c1ccc(=O)[nH]n1,-1.923
13,O=C(c1ccoc1)N1CCC(NCc2ccccc2-n2ccnc2)CC1,2.985
14,O=C(Cc1ccsc1)N1CCCC(CNS(=O)(=O)Cc2ccccc2)C1 (stereo unspecified),-10.03
15,Cc1cnn(CC2CCCN2C(=O)c2cc3ccccc3[nH]2)c1 (stereo unspecified),2.697
16,O=C(CCNS(=O)(=O)c1ccccc1)NCc1ccoc1,-4.508
17,COC(=O)N1CCN2C[C@H](CO)[C@@H](c3ccccc3)[C@H]2C1,95.68
18,CCN1CC(C(=O)NCc2noc(Cc3ccccc3)n2)CCC1=O (stereo unspecified),-8.005
19,COc1ccccc1CN(Cc1cccnc1)CC1CCCO1.O=C(O)CC(O)(CC(=O)O)C(=O)O (stereo unspecified),117.4
20,c1cnc(N2CCO[C@H]3CN(CC4CCCC4)C[C@H]32)cn1,112.8
21,CN(C)C(=O)N1C[C@H]2CC[C@@H]1CN(C1Cc3ccccc3C1)C2,7.395
22,Cc1nc(O)cc(CN2C[C@H](NS(=O)(=O)N(C)C)[C@@H](C3CC3)C2)n1,-8.548

row,SMILES,Percent Effect [%]
1,Cc1nn(C)c(C)c1CN(C(=O)c1cc(Cl)c[nH]c1=O)C(C)C,-11.33
2,Cc1ccc(-c2cn3c(n2)CO[C@@H](CNCc2cnn(C)c2)C3)cc1,12.36
3,NC(=O)C1CN(C(=O)Nc2ccc(SC(F)(F)F)cc2)CCO1 (stereo unspecified),111.1
4,CN(C)CCn1c(=O)oc2ccc(NC(=O)CC(C)(C)C)cc21,14.89
5,O=C(NCc1cccc(F)c1)N1CCC2(CC(=O)N(c3ccsc3)C2)C1 (stereo unspecified),6.273
6,Cc1cnn(CC2CCCCN2C(=O)Cc2c(C)noc2C)c1 (stereo unspecified),117.3
7,COc1cccc(C(=O)NS(=O)(=O)c2cccc(C#N)c2)c1,105.7
8,COc1ccccc1C1Cn2c(C)cnc2CN1Cc1ccc(C)nc1 (stereo unspecified),131
9,Cc1nn(C)c(N(C)C)c1CNCc1cccc(Br)c1,-4.706
10,CCS(=O)(=O)N1CCC(c2nn(CCN(C)C)c3ncccc23)C1 (stereo unspecified),95.82
11,COc1ccc(NC(=O)Cn2nc(C)c(C)cc2=O)cc1,-2.265
12,CCCN1CCN(C(=O)c2cc3ccccc3cn2)[C@H]2CS(=O)(=O)C[C@H]21,0.5207
13,Cl.Cl.Clc1cccc(C[C@@H]2NCCC[C@@H]2Nc2cccc(Cl)c2)c1,33.15
14,O=S1(=O)NCC2(CCN(Cc3ccncc3)CC2)Oc2ncccc21,130.7
15,Cc1ccc(F)c(C(=O)NC2CCC(N3C(=O)CCC3=O)CC2)c1 (stereo unspecified),-6.109
16,CCCc1n[nH]c(C2CN(C(=O)CCCn3cccn3)CCO2)n1 (stereo unspecified),-7.162
17,O=C(c1cscn1)N1C[C@@H](Oc2cccnc2)[C@H]2OCCC[C@H]21,101.6
18,CN(C)S(=O)(=O)N1CCC(c2nnc(C(F)(F)F)o2)CC1,9.522
19,Cn1nc(C(=O)N2CCOCC2)c2c1CN(CC1CC1)C2.O=C(O)C(F)(F)F.O=C(O)C(F)(F)F,102.2
20,CN(Cc1cc(C(C)(C)C)n[nH]1)Cc1c[nH]nc1-c1ccc(F)cc1,-14.5
21,c1ccc(Cn2ccnc2CN2CCOC(Cn3cccn3)C2)cc1 (stereo unspecified),5.197
22,CCC1=NN2C(=N)/C(=C/c3cccc(Cl)c3)C(=O)N=C2S1,3.278

row,SMILES,Percent Effect [%]
1,Cn1c(NCC(O)c2ccc(F)cc2F)c(C#N)c(=O)n(C)c1=O (stereo unspecified),-7.398
2,COCC(C)NC(=O)c1nnn(-c2ccc(F)cc2)n1 (stereo unspecified),-1.834
3,Cc1occc(=O)c1OCc1noc(C(=O)NC2CCCC2)n1,110.2
4,O=C(CCc1nc(Cl)n[nH]1)N[C@H]1CC[C@H]1NC1Cc2ccccc2C1,-20.04
5,COc1ncc(-c2c(C#N)c(N)nc3c2CCc2[nH]ccc2-3)cn1,-13.65
6,CN(C)CCO[C@H]1C[C@@H](O)C12CCN(c1nccc3ccccc13)CC2,-5.816
7,CCc1nc(COc2ccc(N(C)C(C)=O)cc2)no1,-47.78
8,Cc1noc(C)c1CSCc1nc(N)c2ccccc2n1,-9.423
9,Cc1cc2n(n1)CC(CNC1CCN(Cc3ccncc3)CC1)CN2 (stereo unspecified),3.296
10,Cc1cc(C)c(CNC(=O)N2CCCC2c2cccc(F)c2)c(=O)[nH]1 (stereo unspecified),115.9
11,COCC(NC(=O)c1cnn(C)c1)c1cccc(C(F)(F)F)c1 (stereo unspecified),-8.704
12,CCc1[nH]c2c(CNc3cncc(C(=O)N(C)C)n3)cc(C)cc2c1C,-3.475
13,CN(C)CCOCC1CN(C(=O)[C@H]2CCCO2)Cc2ccnn2C1 (stereo partly specified),-10.91
14,Cn1cnnc1C1CCCN(c2nc3ccccc3o2)C1 (stereo unspecified),-0.3699
15,CCc1noc(CC)c1CC(=O)N1CCC(C(=O)NC(C)C)CC1,-12.02
16,O=C(c1ncoc1-c1ccco1)N1CCCN(c2nccs2)CC1,-20.95
17,Cn1cnc2c1C(COCC1CCOCC1)CN(c1ncccn1)C2.O=C(O)C(F)(F)F.O=C(O)C(F)(F)F (stereo unspecified),-12.76
18,Cc1nc(CN2CCCn3nc(CNC(=O)C4CCC4)cc3C2)co1,-9.719
19,CN(Cc1cnccn1)C(=O)c1ccc(CSc2nnc[nH]2)o1,-27.79
20,Cc1ccsc1C(=O)N1CCCn2nnc(Cn3cccn3)c2C1,-8.648
21,O=C(Cc1cccs1)N1CCC(O)(CN2CCc3ccccc3C2)C1 (stereo unspecified),105.2
22,CCC(OC)C(=O)N1CCc2nc(NC)nc(C(=O)N3CCCC3)c2C1 (stereo unspecified),0.1298

row,SMILES,Percent Effect [%]
1,COc1ccccc1OC(C)CNC(=O)c1cnc[nH]1 (stereo unspecified),110.3
2,COCCN(C)C[C@@H]1CN(C(=O)c2cccc(C#N)c2)C[C@@H]1CO,104.9
3,Cc1ccc(C(=O)N(C)S(C)(=O)=O)cc1Cl,-6.894
4,CC(C)c1nccn1CCn1cnc2ccsc2c1=O,2.985
5,Cc1cccc(-n2cc(CN3CCN(C)[C@@H]4CS(=O)(=O)C[C@@H]43)cn2)c1,-4.421
6,CC(C)N(C)Cc1n[nH]c2c1CCN(C(=O)c1ccc[nH]1)C2.O=C(O)C(F)(F)F,99.94
7,Cn1cc(C(=O)N2CCCC2c2ccc3c(c2)OCO3)ccc1=O (stereo unspecified),2.509
8,CN1CC2(CCN(C(=O)c3ccc4c(=O)n(C)cnc4c3)C2)OC1=O (stereo unspecified),-9.693
9,CC(=O)Nc1c(C)cnn1Cc1cc(F)ccc1F,-3.865
10,COc1ccccc1C(=O)N1CCC(O)(c2cccc(C)c2C)CC1,6.429
11,OC1(CNC2CCN(Cc3ccncc3)CC2)CCc2ccccc21 (stereo unspecified),9.315
12,CCCC(C#N)NC(=O)COC1CCCCC1 (stereo unspecified),-4.378
13,CCN1C(=O)[C@H]2CN(CC(C)C)C[C@H]2C12CCN(S(C)(=O)=O)CC2.O=C(O)C(F)(F)F,7.177
14,Cc1occc1C(=O)N1CCCN(Cc2nccn2C)CC1,92.51
15,Cn1ccc(C(=O)NCc2ccc(Cn3ccnc3)cc2)cc1=O,-4.475
16,O=C(O)C(F)(F)F.O=C1COC2(CCN(Cc3cccs3)CC2)CN1c1ccsc1,102.1
17,O=S(=O)(N1CCCC1)N(Cc1ccccc1)CC1CCCO1 (stereo unspecified),124.5
18,Cc1cc(C)c(CN2CCCC23Cc2ccccc2CNC3=O)c(C)c1 (stereo unspecified),111.5
